Records with an inconclusive call do not appear. Calls of active or inactive are those of the source. How the source made its calls, unless noted: active means hit-call score of the fitted dose curve at least 0.9, where 1 is the maximum; inactive means score below 0.9.
Assays:
[1] = biological target: Paired box protein Pax-6 (Homo sapiens) (UniProt P26367); test: ATG_Pax6_CIS: Attagene CIS-FACTORIAL HepG2 Assay for human Paired Box 6 (PAX6) (AID 2282956); settings: HepG2 CIS-FACTORIAL PAX6 reporter transcription, RNA readout; actives raise or lower the signal
In short: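 After twenty-four hours of chemical exposure, transfected HepG2 cells are harvested for RNA. Cis-promoter reporter transcripts are amplified, fluorescently labelled and sized by capillary electrophoresis, with gain and loss of signal scored against DMSO.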

[2] = ATG_PXRE_CIS: Attagene CIS-FACTORIAL HepG2 Assay for human Pregnane X Receptor Element (PXRE) (AID 2282957); settings: HepG2 Attagene CIS-FACTORIAL PXRE reporter, mRNA; actives raise or lower the signal
In short: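 Multiplexed cis-reporter assay in transiently transfected human HepG2 cells; 24 h chemical exposure. Reporter transcripts quantified by RT-PCR with fluorescent labeling and capillary electrophoresis.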

[3] = ATG_PPRE_CIS: Attagene CIS-FACTORIAL HepG2 Assay for human Peroxisome Proliferator-activated Response Element (PPRE) (AID 2282958); settings: HepG2 PPRE cis-element reporter, Attagene transcription factor profiling; actives raise or lower the signal
In short: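 Transcript-level reporter induction in transfected HepG2 cells after 24 h chemical exposure, quantified by fluorescence from RT-PCR products separated by capillary electrophoresis.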

[4] = ATG_RORE_CIS: Attagene CIS-FACTORIAL HepG2 Assay for human RAR-related Orphan Receptor Element (RORE) (AID 2282959); settings: HepG2 Attagene cis-factorial RORE reporter, mRNA; actives raise or lower the signal
In short: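 Multiplexed reporter assay measuring mRNA induction from a cis promoter element in transiently transfected HepG2 cells after 24 h treatment. Detection via RT-PCR and capillary electrophoresis fluorescence; DMSO serves as baseline.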

[5] = ATG_SREBP_CIS: Attagene CIS-FACTORIAL HepG2 Assay for human Sterol Regulatory Element Binding (SREBP) (AID 2282962); settings: HepG2 Attagene cis-factorial SREBP reporter, mRNA; actives raise or lower the signal
In short: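 Twenty-four hours after chemical dosing of transfected HepG2 cultures, reporter RNA was converted to cDNA, amplified, end-labelled with 6-FAM and resolved by capillary electrophoresis. Responses were fitted relative to DMSO.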

[6] = biological target: Signal transducer and activator of transcription 3 (Homo sapiens) (UniProt P40763); test: ATG_STAT3_CIS: Attagene CIS-FACTORIAL HepG2 Assay for human Signal Transducer and Activator of Transcription 3 (STAT3) (AID 2282963); settings: HepG2, Attagene cis-factorial STAT3 reporter transcription; actives raise or lower the signal
In short: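 After a 24 h compound incubation, total RNA from MRTU-transfected HepG2 cells was converted to cDNA and reporter sequences PCR-amplified, labelled and profiled by capillary electrophoresis. Gain and loss of signal were referenced to DMSO.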

[7] = ATG_TA_CIS: Attagene CIS-FACTORIAL HepG2 Assay for human TA Basal Promoter (AID 2282964); settings: HepG2 Attagene CIS-factorial TA basal promoter reporter; actives raise or lower the signal
In short: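 HepG2 cells transiently transfected with multiple reporter units under cis promoter elements, reporting endogenous transcription factor activity; this endpoint tracks the TA basal promoter as background control. Reporter mRNA after 24 h dosing measured by RT-PCR/capillary electrophoresis; bidirectional fits versus DMSO.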

[8] = ATG_TCF_b_cat_CIS: Attagene CIS-FACTORIAL HepG2 Assay for human T-Cell-Factor with beta-catenin (TCF/b-cat) (AID 2282965); settings: HepG2 TCF/beta-catenin cis-reporter transcription, actives raise or lower the signal
In short: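 Endogenous transcription factor activity is captured through cis-promoter reporter constructs transiently introduced into human HepG2 liver cells. Induced reporter mRNA is measured after 24 h and fitted bidirectionally relative to DMSO.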

[9] = ATG_TAL_CIS: Attagene CIS-FACTORIAL HepG2 Assay for human TAL Basal Promoter (AID 2282966); settings: HepG2 Attagene cis-factorial TAL promoter reporter; actives raise or lower the signal;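 further: background control endpoint measuring basal TAL promoter reporter mRNA not a specific factor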
In short: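 Steps: transfect HepG2 with multiple reporter transcription units; dose 24 h; isolate RNA, reverse-transcribe, PCR-amplify, label with 6-FAM, digest with HpaI; resolve by capillary electrophoresis. Bidirectional fitting against DMSO baseline.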

[10] = ATG_TGFb_CIS: Attagene CIS-FACTORIAL HepG2 Assay for human Transforming Growth Factor (TGF) (AID 2282967); settings: HepG2 Attagene CIS TGFb reporter, mRNA transcription; actives raise or lower the signal
In short: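 HepG2 cells transiently transfected with cis-promoter-driven multiple reporter units measure endogenous TF activity; reporter mRNA quantified at 24 h by RT-PCR, FAM labeling, HpaI digestion and capillary electrophoresis. Bidirectional fit vs DMSO.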

[11] = ATG_VDRE_CIS: Attagene CIS-FACTORIAL HepG2 Assay for human Vitamin D Receptor Element (VDRE) (AID 2282968); settings: HepG2 VDRE cis-reporter transcription, actives raise or lower the signal
In short: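 In transiently transfected HepG2 liver cells, gain or loss of reporter mRNA after 24 h exposure is scored relative to DMSO, using fluorescence detection by capillary electrophoresis of RT-PCR products.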

[12] = biological target: Estrogen receptor (Homo sapiens) (UniProt P03372); test: ATG_ERa_TRANS: Attagene TRANS-FACTORIAL HepG2 Assay for human Estrogen Receptor alpha (ERa) (AID 2282970; active means hit-call score of the fitted dose curve at least 0.9, where 1 is the maximum); settings: HepG2 Attagene TRANS ERa GAL4 reporter, mRNA
In short: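 Multiplexed cell-based reporter format in HepG2: chimeric ERa-Gal4 protein drives GAL4-UAS reporter transcription. Fluorescent reporter mRNA quantified by capillary electrophoresis 24 hours after dosing; endpoint fitted as signal gain against DMSO.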

[13] = biological target: X-box-binding protein 1 (Homo sapiens) (UniProt P17861); test: ATG_Xbp1_CIS: Attagene CIS-FACTORIAL HepG2 Assay for human X-box Binding Protein 1 (XBP1) (AID 2282972); settings: HepG2 XBP1 cis-element reporter, Attagene multiplex; actives raise or lower the signal
In short: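 After a 24-hour chemical exposure of HepG2 cells carrying cis-regulated reporters, reporter mRNA levels are assessed. Quantification uses RT-PCR, 6-FAM labelling and capillary electrophoresis. Gain- or loss-of-signal is fitted against DMSO.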

[14] = ATG_M_19_TRANS: Attagene TRANS-FACTORIAL HepG2 Assay for M19 Transcription Factor (Internal Marker) (AID 2282974; active means hit-call score of the fitted dose curve at least 0.9, where 1 is the maximum); settings: HepG2 Attagene TRANS-FACTORIAL M19 internal marker reporter
In short: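 After transfection of HepG2 with GAL4-UAS-driven reporter constructs, cells are dosed for 24 h. Total RNA is reverse-transcribed, reporter sequences PCR-amplified and labelled, then HpaI-digested and sized by capillary electrophoresis.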

[15] = ATG_GAL4_TRANS: Attagene TRANS-FACTORIAL HepG2 Assay for GAL4 (Internal Marker) (AID 2282976; active means hit-call score of the fitted dose curve at least 0.9, where 1 is the maximum); settings: HepG2 Attagene TRANS GAL4 internal marker reporter
In short: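 Liver HepG2 line bearing multiplexed GAL4-UAS reporter constructs; 24 h chemical treatment. Transcripts were quantified as fluorescent fragments on capillary electrophoresis after RT-PCR and HpaI cut, with activity fitted upward from DMSO.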

[16] = ATG_Sox_CIS: Attagene CIS-FACTORIAL HepG2 Assay for human SRY-box transcription factor (SOX) (AID 2282960); settings: HepG2 Attagene cis-factorial SOX reporter, mRNA; actives raise or lower the signal
In short: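 Cells were transfected with reporter constructs under cis-regulatory promoters, then exposed to chemicals for 24 h. Reporter transcripts were quantified by fluorescence after RT-PCR and capillary electrophoresis; activity was fitted in both directions against DMSO.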

[17] = biological target: Transcription factor Sp1 (Homo sapiens) (UniProt P08047); test: ATG_Sp1_CIS: Attagene CIS-FACTORIAL HepG2 Assay for human Specificity Protein 1 (Sp1) (AID 2282961); settings: HepG2 Sp1 cis-reporter transcription, actives raise or lower the signal
In short: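 Measures mRNA induction of an Sp1-linked reporter in HepG2 cells 24 h post-dosing. Multiplexed reporters read by RT-PCR and capillary electrophoresis; DMSO serves as negative control and baseline.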

[18] = biological target: Nuclear receptor subfamily 1 group I member 3 (Homo sapiens) (UniProt Q14994); test: ATG_CAR_TRANS: Attagene TRANS-FACTORIAL HepG2 Assay for human Constitutive Androstane Receptor (CAR) (AID 2282969; active means hit-call score of the fitted dose curve at least 0.9, where 1 is the maximum;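 further: activators raise reporter mRNA above DMSO so AC50 marks induction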); settings: HepG2 Attagene TRANS-FACTORIAL CAR reporter
In short: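 Readout is reporter mRNA induction, quantified by fluorescent primer extension and capillary electrophoresis after RT-PCR. Cells were HepG2 transiently carrying chimeric NR-Gal4 constructs with GAL4-UAS reporters, treated for 24 h; activity scored upward from DMSO.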

[19] = biological target: Estrogen-related receptor gamma (Homo sapiens) (UniProt P62508); test: ATG_ERRg_TRANS: Attagene TRANS-FACTORIAL HepG2 Assay for human Estrogen-Related Receptor gamma (ERRg) (AID 2282977; active means hit-call score of the fitted dose curve at least 0.9, where 1 is the maximum;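 further: hits increase reporter signal over DMSO so potencies reflect activators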); settings: HepG2 Attagene TRANS reporter, ERRg transactivation
In short: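 Transient HepG2 transfectants, 24 h compound exposure, GAL4-UAS reporter mRNA by RT-PCR/6-FAM labelling/capillary electrophoresis; positive direction vs DMSO.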

[20] = biological target: Steroid hormone receptor ERR1 (Homo sapiens) (UniProt P11474); test: ATG_ERRa_TRANS: Attagene TRANS-FACTORIAL HepG2 Assay for human Estrogen-Related Receptor alpha (ERRa) (AID 2282971; active means hit-call score of the fitted dose curve at least 0.9, where 1 is the maximum); settings: HepG2 Attagene TRANS reporter, ERRa transactivation
In short: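 Signal gain relative to DMSO for an ERRa-Gal4 chimeric receptor, read as reporter mRNA by RT-PCR/capillary electrophoresis. Human HepG2 liver cells, transient multiplex reporter transfection, 24 h chemical exposure.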

Measured: AC50

Chain of Transcription factor Sp1 (Homo sapiens) (P08047 whole entry, looked up): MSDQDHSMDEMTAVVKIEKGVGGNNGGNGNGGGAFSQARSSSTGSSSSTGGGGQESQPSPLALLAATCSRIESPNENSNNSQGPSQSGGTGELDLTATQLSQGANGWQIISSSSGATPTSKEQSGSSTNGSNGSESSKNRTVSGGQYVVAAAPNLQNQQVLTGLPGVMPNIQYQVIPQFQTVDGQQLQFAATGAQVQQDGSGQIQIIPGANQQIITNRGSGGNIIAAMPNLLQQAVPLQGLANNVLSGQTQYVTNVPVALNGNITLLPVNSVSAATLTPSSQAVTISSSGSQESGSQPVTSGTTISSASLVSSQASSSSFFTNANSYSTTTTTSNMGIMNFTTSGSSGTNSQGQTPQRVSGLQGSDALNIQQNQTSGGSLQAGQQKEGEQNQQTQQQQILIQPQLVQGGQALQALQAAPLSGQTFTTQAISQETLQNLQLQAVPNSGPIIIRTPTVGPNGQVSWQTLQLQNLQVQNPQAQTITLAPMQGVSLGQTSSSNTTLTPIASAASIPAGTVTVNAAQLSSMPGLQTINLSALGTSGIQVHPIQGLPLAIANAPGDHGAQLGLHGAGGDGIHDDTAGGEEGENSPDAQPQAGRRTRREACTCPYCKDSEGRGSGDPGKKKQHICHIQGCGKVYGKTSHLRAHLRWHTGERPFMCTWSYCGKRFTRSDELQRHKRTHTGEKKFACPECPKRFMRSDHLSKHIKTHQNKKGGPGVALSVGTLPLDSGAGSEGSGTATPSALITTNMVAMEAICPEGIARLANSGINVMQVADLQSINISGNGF
Chain of Nuclear receptor subfamily 1 group I member 3 (Homo sapiens) (Q14994 whole entry, looked up, the tested form may be a part): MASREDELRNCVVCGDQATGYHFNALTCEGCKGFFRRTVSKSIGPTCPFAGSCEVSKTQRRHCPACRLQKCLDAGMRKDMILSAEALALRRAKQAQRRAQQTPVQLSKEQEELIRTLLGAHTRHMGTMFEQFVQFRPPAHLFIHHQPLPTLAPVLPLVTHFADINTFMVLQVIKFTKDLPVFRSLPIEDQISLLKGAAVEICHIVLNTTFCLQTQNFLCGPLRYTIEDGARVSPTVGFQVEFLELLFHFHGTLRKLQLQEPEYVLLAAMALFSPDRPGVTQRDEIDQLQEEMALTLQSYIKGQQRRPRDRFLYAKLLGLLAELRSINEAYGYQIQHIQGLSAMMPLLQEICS
Chain of X-box-binding protein 1 (Homo sapiens) (P17861 whole entry, looked up): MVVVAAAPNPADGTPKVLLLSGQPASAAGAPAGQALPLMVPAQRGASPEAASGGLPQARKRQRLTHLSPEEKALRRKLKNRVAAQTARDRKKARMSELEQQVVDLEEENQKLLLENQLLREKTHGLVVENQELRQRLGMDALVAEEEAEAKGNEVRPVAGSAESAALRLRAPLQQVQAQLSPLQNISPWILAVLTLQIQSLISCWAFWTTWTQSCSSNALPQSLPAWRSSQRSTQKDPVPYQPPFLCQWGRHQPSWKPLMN
Chain of Estrogen-related receptor gamma (Homo sapiens) (P62508 whole entry, looked up, the tested form may be a part): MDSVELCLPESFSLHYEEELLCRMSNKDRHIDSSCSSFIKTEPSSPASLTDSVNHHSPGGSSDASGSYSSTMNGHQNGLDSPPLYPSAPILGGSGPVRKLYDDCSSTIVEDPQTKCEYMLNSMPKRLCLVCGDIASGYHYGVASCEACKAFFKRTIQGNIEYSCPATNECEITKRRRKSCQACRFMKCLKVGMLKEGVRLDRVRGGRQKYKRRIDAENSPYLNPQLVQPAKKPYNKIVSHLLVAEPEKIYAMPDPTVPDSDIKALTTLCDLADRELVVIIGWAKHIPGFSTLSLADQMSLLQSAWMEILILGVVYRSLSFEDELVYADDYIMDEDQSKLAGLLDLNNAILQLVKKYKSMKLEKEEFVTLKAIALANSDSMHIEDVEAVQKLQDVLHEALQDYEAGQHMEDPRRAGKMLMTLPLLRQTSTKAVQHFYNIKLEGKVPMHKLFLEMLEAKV
Chain of Signal transducer and activator of transcription 3 (Homo sapiens) (P40763 whole entry, looked up): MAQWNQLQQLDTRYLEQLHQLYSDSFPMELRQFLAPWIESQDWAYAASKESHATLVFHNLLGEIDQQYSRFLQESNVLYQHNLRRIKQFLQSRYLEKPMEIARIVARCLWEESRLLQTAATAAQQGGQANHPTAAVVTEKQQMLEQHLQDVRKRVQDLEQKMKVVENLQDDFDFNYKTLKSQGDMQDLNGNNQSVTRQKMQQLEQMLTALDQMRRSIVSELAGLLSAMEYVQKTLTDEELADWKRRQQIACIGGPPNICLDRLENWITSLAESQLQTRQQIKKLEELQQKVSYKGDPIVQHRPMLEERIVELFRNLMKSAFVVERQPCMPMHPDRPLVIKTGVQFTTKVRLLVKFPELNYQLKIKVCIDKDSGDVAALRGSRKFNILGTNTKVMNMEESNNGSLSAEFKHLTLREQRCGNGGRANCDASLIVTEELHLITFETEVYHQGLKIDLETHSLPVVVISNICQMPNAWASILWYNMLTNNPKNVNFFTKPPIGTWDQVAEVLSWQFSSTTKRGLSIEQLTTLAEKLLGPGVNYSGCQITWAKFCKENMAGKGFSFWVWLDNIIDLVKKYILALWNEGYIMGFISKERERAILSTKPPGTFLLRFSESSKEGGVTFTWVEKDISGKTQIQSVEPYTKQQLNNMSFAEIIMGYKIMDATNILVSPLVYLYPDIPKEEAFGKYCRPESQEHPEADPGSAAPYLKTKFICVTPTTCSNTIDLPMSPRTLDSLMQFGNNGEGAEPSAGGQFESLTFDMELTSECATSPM
Chain of Paired box protein Pax-6 (Homo sapiens) (P26367 whole entry, looked up): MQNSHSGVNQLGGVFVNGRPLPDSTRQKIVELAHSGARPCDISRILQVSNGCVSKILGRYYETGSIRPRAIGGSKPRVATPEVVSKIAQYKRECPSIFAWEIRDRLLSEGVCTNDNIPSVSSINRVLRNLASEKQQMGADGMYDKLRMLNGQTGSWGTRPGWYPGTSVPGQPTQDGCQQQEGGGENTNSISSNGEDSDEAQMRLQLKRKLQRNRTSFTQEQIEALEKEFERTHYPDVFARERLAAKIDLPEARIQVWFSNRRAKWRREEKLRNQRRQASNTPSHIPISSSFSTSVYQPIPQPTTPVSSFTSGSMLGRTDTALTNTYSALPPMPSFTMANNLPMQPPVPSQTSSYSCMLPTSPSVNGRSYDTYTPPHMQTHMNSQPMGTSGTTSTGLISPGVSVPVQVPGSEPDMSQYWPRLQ
Chain of Estrogen receptor (Homo sapiens) (P03372 whole entry, looked up, the tested form may be a part): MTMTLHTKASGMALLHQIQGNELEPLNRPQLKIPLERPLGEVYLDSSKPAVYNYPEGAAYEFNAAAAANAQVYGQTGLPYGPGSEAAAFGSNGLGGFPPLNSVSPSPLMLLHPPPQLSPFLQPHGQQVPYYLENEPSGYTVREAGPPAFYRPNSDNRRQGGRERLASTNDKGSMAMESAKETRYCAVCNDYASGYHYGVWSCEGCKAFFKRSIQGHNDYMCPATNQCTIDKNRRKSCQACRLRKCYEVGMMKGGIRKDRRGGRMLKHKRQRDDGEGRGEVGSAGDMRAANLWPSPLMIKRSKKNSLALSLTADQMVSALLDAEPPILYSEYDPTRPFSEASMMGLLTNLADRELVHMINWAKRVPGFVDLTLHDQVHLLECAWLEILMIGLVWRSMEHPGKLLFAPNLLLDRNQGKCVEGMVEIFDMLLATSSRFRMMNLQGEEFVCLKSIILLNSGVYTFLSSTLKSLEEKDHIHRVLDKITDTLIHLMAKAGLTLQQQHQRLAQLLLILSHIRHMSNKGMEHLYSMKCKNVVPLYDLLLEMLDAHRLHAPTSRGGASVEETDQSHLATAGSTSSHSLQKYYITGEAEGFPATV
Chain of Steroid hormone receptor ERR1 (Homo sapiens) (P11474 whole entry, looked up, the tested form may be a part): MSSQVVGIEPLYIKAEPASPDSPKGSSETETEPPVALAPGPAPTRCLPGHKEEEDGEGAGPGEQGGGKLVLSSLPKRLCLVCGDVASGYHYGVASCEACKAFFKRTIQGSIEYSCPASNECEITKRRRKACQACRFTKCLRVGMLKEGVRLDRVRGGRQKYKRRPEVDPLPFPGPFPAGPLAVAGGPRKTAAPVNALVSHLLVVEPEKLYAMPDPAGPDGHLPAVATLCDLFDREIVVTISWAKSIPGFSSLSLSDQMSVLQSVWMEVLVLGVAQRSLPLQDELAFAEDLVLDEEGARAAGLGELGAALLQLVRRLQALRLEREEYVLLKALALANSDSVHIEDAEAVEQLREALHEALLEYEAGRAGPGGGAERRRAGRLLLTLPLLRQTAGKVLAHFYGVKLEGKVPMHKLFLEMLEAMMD

COC(=O)c1c(C)cc(O)c(C)c1O
active: [12] 38.7 µM
not listed: [16] | [17] | [18] | [19] | [20]
inactive: all other assays above

C=CCOc1c(Br)cc(Br)cc1Br
active: [2] 12.7 µM | [11] 23.7 µM | [12] 15.7 µM
not listed: [3] | [14] | [15] | [20]
inactive: all other assays above

CCCCCCC1(C)CCC(=O)O1 (configuration not stated)
active: [2] 30.3 µM
not listed: [4] | [14] | [15] | [19] | [20]
inactive: all other assays above

[Cl][In]([Cl])[Cl]
not listed: [3] | [14] | [15]
inactive: all other assays above

CC(=O)OC1C2(C)CCC(C2)C1(C)C (configuration not stated)
not listed: [4] | [10] | [11] | [14] | [15] | [18] | [20]
inactive: all other assays above

O=c1cc(-c2ccccc2)oc2ccccc12
active: [1] 99.5 µM | [2] 4.25 µM | [3] 4.81 µM | [7] 99.5 µM | [11] 30.5 µM | [12] 4.97 µM | [13] 82.8 µM
not listed: [4] | [8] | [15] | [19] | [20]
inactive: all other assays above

Cc1ccc(N)c([N+](=O)[O-])c1
not listed: [7] | [12] | [15] | [16] | [18] | [19] | [20]
inactive: all other assays above

CCOC(=O)NNc1nncc2ccccc12
not listed: [4] | [8] | [10] | [12] | [14] | [18] | [19] | [20]
inactive: all other assays above

Cc1ccc2oc(=O)ccc2c1
not listed: [4] | [18] | [19] | [20]
inactive: all other assays above

Source: PubChem BioAssay (EPA / NIEHS)
